Measurements reported in PubChem BioAssay AID1159580 (chemical genetic matrix, 2015).
Screen size: about 5,500 compounds; about 2,000 (36%) were called active. About 18% were inconclusive and are not listed. Rule as the data show it: active = normalized growth mostly below about 0.91 (no sharp cut-off); inconclusive = no clear call, values can overlap the other calls; inactive = mostly above about 0.92. The list shows a part of the results.

Experiment: chemical genetic growth profiling, strain panel (AID 1159580);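 also: tested at 20 µM; growth read once vehicle control cultures reached saturation at 30 °C; 1 = growth at the plate median or of vehicle wells; lower values mean less growth of the strain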
Conditions: S. cerevisiae deletion strains, growth OD
[1] = locus YHR030C, strain SLT2, hits give low values
[2] = locus YHR079C, strain IRE1, hits give low values
[3] = locus YJL095W, strain BCK1, hits give low values
[4] = locus YJR066W, strain TOR1, hits give low values
[5] = locus YLR113W, strain HOG1, hits give low values
[6] = locus YNL183C, strain NPR1, hits give low values
[7] = locus YOR231W, strain MKK1, hits give low values
[8] = locus YPL256C, strain CLN2, hits give low values
[9] = locus YAL040C, strain CLN3, hits give low values
[10] = locus YCL061C, strain MRC1 (second series), hits give low values
[11] = locus YDR363W, strain ESC2, hits give low values
[12] = locus YER002W, strain NOP16, hits give low values
[13] = locus YJR075W, strain HOC1, hits give low values
[14] = locus YNL197C, strain WHI3, hits give low values
[15] = locus YNL224C, strain SQS1, hits give low values
[16] = locus YOR083W, strain WHI5 (second series), hits give low values

Measured: normalized growth

CC(C)(CO)C(O)C(=O)NCCC(=O)NCCSSCCNC(=O)CCNC(=O)C(O)C(C)(C)CO (stereo not drawn)
inactive: [1] 0.954 | [2] 0.973 | [3] 0.968 | [4] 0.897 | [5] 0.951 | [6] 0.89 | [7] 0.955 | [8] 0.951

CC(=O)NCCCS(=O)(=O)O
inactive: locus YAL021C, strain ccr4, hits give low values 0.994 | locus YAL026C, strain drs2, hits give low values 1.02 | locus YAL030W, strain snc1, hits give low values 1.01 | locus YBL061C, strain skt5, hits give low values 1.01 | locus YBR009C, strain hhf1, hits give low values 1.02 | locus YBR023C, strain chs3, hits give low values 1.02 | locus YBR171W, strain sec66, hits give low values 1.03 | locus YBR231C, strain swc5, hits give low values 1.02 | locus YBR279W, strain paf1, hits give low values 1.02 | locus YCL011C, strain gbp2, hits give low values 1.01 | locus YCL016C, strain dcc1, hits give low values 1.02 | locus YCL061C, strain MRC1, hits give low values 1.02 | locus YCL069W, strain vba3, hits give low values 1.01 | locus YCR088W, strain abp1, hits give low values 1.01 | locus YDL005C, strain med2, hits give low values 1.01 | locus YDL040C, strain nat1, hits give low values 1.02 | locus YDR001C, strain nth1, hits give low values 1.01 | locus YDR069C, strain doa4, hits give low values 1.01 | locus YDR137W, strain rgp1, hits give low values 1.03 | locus YDR159W, strain sac3, hits give low values 1.01 | locus YDR195W, strain ref2 1.02 | locus YDR297W, strain sur2, hits give low values 1.01 | locus YDR334W, strain swr1, hits give low values 1.01 | locus YDR335W, strain msn5, hits give low values 1.01 | locus YDR392W, strain spt3, hits give low values 0.984 | locus YEL003W, strain gim4, hits give low values 1.01 | locus YEL037C, strain rad23, hits give low values 1.01 | locus YEL061C, strain CIN8 (second series), hits give low values 1 | locus YER015W, strain faa2, hits give low values 1.01 | locus YER016W, strain bim1, hits give low values 1.02 | locus YER111C, strain swi4, hits give low values 1.02 | locus YER155C, strain BEM2 (second series), hits give low values 1.04 | locus YFR010W, strain ubp6, hits give low values 1.01 | locus YGL167C, strain pmr1, hits give low values 1.01 | locus YGL173C, strain kem1, hits give low values 1.02 | locus YGL227W, strain vid30, hits give low values 1.02 | locus YGL240W, strain doc1, hits give low values 1.02 | locus YGL253W, strain hxk2, hits give low values 1.01 | locus YHR013C, strain ard1, hits give low values 1.05 | locus YHR027C, strain rpn1, hits give low values 1.01 | [1] 1.03 | [2] 1.04 | locus YHR142W, strain chs7, hits give low values 1.01 | locus YJL092W, strain hpr5, hits give low values 1.01 | locus YJL095W, strain BCK1 (second series), hits give low values 1.01 | [3] 1.01 | locus YJL115W, strain asf1, hits give low values 1.01 | locus YJL129C, strain trk1, hits give low values 1.01 | locus YJL154C, strain vps35, hits give low values 1.01 | locus YJL164C, strain tpk1, hits give low values 1 | locus YJL166W, strain qcr8, hits give low values 1.02 | locus YJL187C, strain SWE1, hits give low values 1.01 | [4] 0.989 | locus YKL160W, strain elf1, hits give low values 1.02 | locus YKR026C, strain gcn3, hits give low values 0.993 | locus YKR091W, strain srl3, hits give low values 1.02 | locus YLL001W, strain dnm1, hits give low values 1.02 | locus YLL026W, hits give low values 1.02 | locus YLL041C, strain sdh2, hits give low values 1.01 | locus YLR027C, strain aat2, hits give low values 1.02 | [5] 0.97 | locus YLR221C, strain rsa3, hits give low values 1.01 | locus YLR258W, strain gsy2, hits give low values 1.01 | locus YLR262C, strain YPT6 (second series), hits give low values 1.02 | locus YLR320W, strain mms22, hits give low values 1.01 | locus YLR342W, strain FKS1, hits give low values 1.01 | locus YLR357W, strain rsc2, hits give low values 1.06 | locus YLR370C, strain arc18, hits give low values 1.01 | locus YLR384C, strain iki3, hits give low values 1.02 | locus YML120C, strain ndi1, hits give low values 1.01 | locus YMR058W, strain fet3, hits give low values 1.02 | locus YMR125W, strain sto1, hits give low values 1.03 | locus YMR129W, hits give low values 1 | locus YMR205C, strain PFK2, hits give low values 1.03 | locus YMR231W, strain pep5, hits give low values 1.01 | locus YNL071W, strain lat1, hits give low values 1.02 | [6] 1 | locus YNL209W, strain ssb2, hits give low values 1.01 | locus YNL248C, strain rpa49, hits give low values 1.01 | locus YNL322C, strain KRE1 (second series), hits give low values 1.01 | locus YNR049C, strain mso1, hits give low values 1.02 | locus YOR001W, strain rrp6, hits give low values 1.01 | locus YOR070C, strain gyp1, hits give low values 1.01 | locus YOR080W, strain dia2, hits give low values 1.01 | locus YOR083W, strain WHI5, hits give low values 0.998 | locus YOR106W, strain vam3, hits give low values 1.01 | [7] 1.02 | locus YOR265W, strain rbl2, hits give low values 1.01 | locus YOR270C, strain vph1, hits give low values 1.04 | locus YOR290C, strain snf2, hits give low values 1.01 | locus YPL051W, strain arl3, hits give low values 1.01 | locus YPL078C, strain atp4, hits give low values 1.02 | locus YPL106C, strain sse1, hits give low values 1.02 | locus YPL240C, strain hsp82, hits give low values 1.01 | [8] 1.02

CCCCCCCCCCCCCCCC(=O)NCCO
active: [15] 0.823
inactive: [9] 1.02 | [10] 1.01 | [11] 1.02 | [12] 1.01 | [13] 1.01 | locus YMR307W, strain GAS1, hits give low values 1 | [14] 1.03 | [16] 1.02 | locus YPL055C, strain LGE1, hits give low values 1.02 | locus YPL241C, strain CIN2, hits give low values 0.999

CCCCCCCC/C=C\CCCCCCCC(=O)NCCO
inactive: locus YAL013W, strain DEP1, hits give low values 1.01 | [9] 1.01 | [10] 1 | locus YDR150W, strain NUM1, hits give low values 1 | [11] 0.974 | [12] 1.02 | [13] 1 | locus YMR263W, strain SAP30, hits give low values 0.994 | locus YNL153C, strain GIM3, hits give low values 0.981 | locus YNL175C, strain NOP13, hits give low values 0.963 | [14] 0.989 | [15] 1 | locus YNL322C, strain KRE1, hits give low values 0.978 | [16] 0.999
